Reference: PubChem BioAssay (NCI)
Compounds without any hit were thinned out: in the full panel of roughly 83,000, 20% have a hit.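 A percent growth of 40 corresponds to 60% growth inhibition; 0 means no net growth; -100 means all cells died. Active threshold: below 10.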 Values without a mark were called inactive. Calls of active or inactive are those of the source.

Legend:
Experiment in all cases: NCI-60 one-dose screen, 48 h (100 = growth as untreated, 0 = no growth, -100 = all killed)
Conditions in all cases: 10 µM unless noted
[1] = test system: SK-MEL-2 melanoma
[2] = test system: EKVX NSCLC
[3] = test system: SN12C renal
[4] = test system: UO-31 renal
[5] = test system: TK-10 renal
[6] = test system: ACHN renal
[7] = test system: CAKI-1 renal
[8] = test system: A498 renal
[9] = test system: MOLT-4 leukemia
[10] = test system: SR leukemia
[11] = test system: OVCAR-8 ovarian
[12] = test system: OVCAR-5 ovarian
[13] = test system: OVCAR-4 ovarian
[14] = test system: SK-OV-3 ovarian
[15] = test system: IGROV1 ovarian
[16] = test system: OVCAR-3 ovarian
[17] = test system: HS 578T breast
[18] = test system: NCI/ADR-RES ovarian
[19] = test system: CCRF-CEM leukemia
[20] = test system: RPMI-8226 leukemia

SMILES	growth [1]	growth [2]	growth [3]	growth [4]	growth [5]	growth [6]	growth [7]	growth [8]	growth [9]	growth [10]	growth [11]	growth [12]	growth [13]	growth [14]	growth [15]	growth [16]	growth [17]	growth [18]	growth [19]	growth [20]
NC(=O)c1ncn(C2OC(CO)C(O)C2O)n1 (stereo unspecified)	40.7%	90.2%	82.4%	83.7%	109%	90.5%	99.2%	89.1%	52.7%	73.2%	87.5%	95.2%	87.8%	87.9%	4.17% (active)	95.1%	86.4%	88.6%	–	–
Cc1cc(Nc2cccc(C(F)(F)F)c2)n2c(nc3ccccc32)c1C#N	28.7%	31.5%	25.4%	28.3%	58.3%	46.9%	38.7%	–	56.6%	31.6%	43%	78%	34.6%	46.4%	57.6%	39.4%	68.5%	–	55.8%	22.8%
O=c1[nH]c2c(s1)CCCC2CN1CCCCC1 (stereo unspecified)	97.2%	105%	103%	89.3%	93%	97.6%	99%	95.8%	–	–	113%	89.2%	113%	86.6%	120%	111%	105%	99%	–	103%
C=C(C)[C@H]1CC/C(C)=C/CC[C@]2(C)O[C@H]2CC/C(COC(=O)[C@@H](OC(C)=O)[C@H](NC(=O)c2ccccc2)c2ccccc2)=C\[C@@H]1O	119%	84.7%	93.8%	79.4%	99.7%	116%	89.6%	92.8%	98.2%	51.2%	93.9%	106%	85.7%	94.1%	–	104%	91%	88.1%	–	–
CC1=NNC(=O)C1CCC(=O)N/N=C(\C)c1ccc2ccccc2c1 (stereo unspecified)	102%	154%	102%	84.8%	130%	111%	107%	110%	88.9%	–	102%	77.2%	117%	126%	92.6%	105%	114%	94.3%	–	107%
CCCCCCCCCCCCCCCCCCOc1ccccc1N	86.3%	85.3%	27.8%	-37% (active)	103%	97.8%	67.8%	61.8%	22.9%	75.4%	70.9%	–	55%	74.7%	75.1%	44.9%	84.2%	86.9%	–	12.1%
COc1cc2nc(-c3ccc(C(F)(F)F)cc3)cc(OCCCN3CCCCC3)c2cc1OC	61.4%	69.4%	45.7%	30.5%	105%	38.2%	0.476% (active)	–	35.8%	8.2% (active)	52.4%	57.7%	54.7%	77.8%	31.8%	60.1%	59.1%	49.7%	42.4%	24.8%
Clc1cc(Cl)cc(N2N=C(c3cccc(Nc4ccncc4)c3)CC2c2ccc3c(c2)OCO3)c1 (stereo unspecified)	81.7%	78.8%	64.6%	39.5%	65.7%	-27.5% (active)	16.4%	96.6%	-0.295% (active)	2.87% (active)	-21% (active)	86.7%	14.9%	74.1%	2.89% (active)	52.3%	50.6%	66.9%	–	11.3%
Cc1ccc(C(=O)Nc2ccccc2C(=O)N/N=C(\c2ccccc2)c2ccccn2)cc1	41.4%	13.1%	28.9%	3.57% (active)	47.2%	15.1%	10.5%	–	15.8%	16.8%	19.5%	43.3%	9.94% (active)	8.33% (active)	24%	22.5%	68.3%	13.3%	8.79% (active)	16%
O=c1nc2n(nc1/C=C/c1ccco1)CC(c1ccc(Cl)cc1)=NN2	30.3%	72.1%	136%	64%	104%	122%	94%	107%	84.2%	–	67.9%	122%	95.3%	93%	8.48% (active)	109%	116%	–	–	–
COc1ccc(Cl)cc1NC(=O)c1c(NC(=O)C(F)(F)C(F)(F)F)sc2c1CCCCC2	-30% (active)	-5.45% (active)	5.95% (active)	1.55% (active)	10.7%	1.54% (active)	-13.6% (active)	-45.1% (active)	8.91% (active)	4.32% (active)	10.5%	21.6%	7.67% (active)	-19.6% (active)	20.3%	6.24% (active)	-3.45% (active)	3.81% (active)	–	-31.9% (active)
CCc1c(Nc2ccc(C)cc2)nc(N)[nH]c1=O	98.1%	92.1%	92.4%	85.8%	104%	103%	91.7%	–	101%	87.9%	102%	101%	108%	114%	102%	119%	111%	106%	104%	103%
COc1ccc(CC(C)=C(c2ccc(OCCN(C)C)cc2)c2ccc(OCCN(C)C)cc2)cc1	108%	88.5%	75.2%	60.6%	99.6%	98%	84%	–	64.6%	-13.2% (active)	86%	86.8%	90.1%	85.7%	74.6%	83.8%	74.6%	86.4%	17.1%	56.2%
Cc1cn(-c2cc(C(=O)Nc3cccc(C#Cc4cccc5[nH]nc(N)c45)c3)cc(C(F)(F)F)c2)cn1	5.21% (active)	68%	62.3%	30.2%	58.5%	30.3%	79.6%	–	36.5%	49.9%	48.8%	44.2%	38%	72.6%	25.5%	77.7%	39.4%	98.6%	47.4%	20.1%
C=C(C)[C@@H]1CC[C@]2(CO)CC[C@]3(C)[C@H](CC[C@@H]4[C@@]5(C)CCCNC(C)(C)[C@@H]5CC[C@]43C)[C@@H]12	78.8%	63.3%	45.9%	53.8%	80.8%	50.2%	38.4%	–	4.4% (active)	-40.4% (active)	23.5%	75%	31.8%	92.2%	36.3%	44.4%	46.8%	44.8%	12.4%	-36.9% (active)
CCCCCN1C=C/C(=C\C(=O)N(C)c2ccc(Br)cc2)c2ccccc21	109%	84.8%	97.6%	77.6%	102%	113%	86.7%	–	85%	90.5%	89.4%	104%	84.4%	96.8%	96.3%	98.8%	98.6%	100%	97.9%	89.1%
CCOc1ccc(/C=N/Nc2cc(C)nc3ccc(Cl)cc23)cc1	91%	81.7%	-26% (active)	47.6%	121%	51.2%	78.2%	–	-30.5% (active)	-9.13% (active)	45.2%	79.2%	56.8%	84.1%	45.4%	-16.3% (active)	92.3%	45.9%	0.25% (active)	-1.34% (active)
O=c1[nH]c(=O)[nH]c(=S)[nH]1	103%	97.8%	94.3%	89.2%	95.8%	94.3%	94.9%	–	105%	106%	101%	102%	109%	111%	102%	119%	99.3%	105%	101%	106%
Nc1nc(SN=Nc2ccc(S(N)(=O)=O)cc2)c2[nH]cnc2n1	-3.49% (active)	28.6%	24.2%	22.5%	-9.94% (active)	15.9%	1.85% (active)	–	-1.6% (active)	5.59% (active)	11.2%	19.4%	34.7%	7.11% (active)	39.8%	-13.7% (active)	36.5%	17.6%	-2.18% (active)	-15.3% (active)
COc1cccc(CNCCN2C(=O)c3ccc4c5c(ccc(c35)C2=O)C(=O)N(CCNCc2cccc(OC)c2)C4=O)c1	90.4%	121%	85.7%	60.5%	99.6%	76.4%	95.5%	–	90.4%	-27.8% (active)	68.3%	120%	75.9%	114%	75.9%	24.6%	121%	88.8%	-0.889% (active)	-14.8% (active)
Cc1cc2nc(-c3ccccc3)c(-c3ccccc3)nc2cc1C	107%	89.2%	92.8%	113%	125%	114%	98.7%	–	89%	76.9%	108%	115%	98.9%	108%	112%	113%	118%	93.1%	99.4%	88.1%
CC(=O)[C@@H]1CC[C@]2(C(N)=O)CC[C@]3(C)[C@H](CC[C@@H]4[C@@]5(C)CCC(=O)C(C)(C)[C@@H]5CC[C@]43C)[C@@H]12	100%	90.1%	102%	98.7%	107%	97.1%	89.6%	–	92.5%	94.4%	109%	101%	89.1%	90.6%	107%	103%	120%	98.7%	99%	80.4%
c1ccc(-c2nn(-c3ccccc3)[n+](-c3cccc4ccccc34)n2)cc1	-11.3% (active)	11.8%	32.7%	69.1%	40.4%	72.2%	90.3%	–	18.9%	4.45% (active)	-43.5% (active)	48.1%	41.4%	66.3%	10.6%	8.96% (active)	8.44% (active)	90.1%	18.7%	0.0671% (active)
